# In PubChem BioAssay AID1159580 (chemical genetic matrix, 2015):
# About 2,000 (36%) of roughly 5,500 compounds were called active. Inconclusive results (about 18%) are left out. The list shows a part of the results. Unmarked numbers belong to inactive results. No stated cut-off is given here; in the data, active means normalized growth mostly below about 0.91 (no sharp cut-off); inconclusive means no clear call, values can overlap the other calls; inactive means mostly above about 0.92.
# Assay: chemical genetic growth profiling, strain panel (AID 1159580);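 further: tested at 20 µM; growth read once vehicle control cultures reached saturation at 30 °C; 1 = growth at the plate median or of vehicle wells; lower values mean less growth of the strain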
# Details: S. cerevisiae deletion strains, growth OD
# [1] = locus YAR019C, strain CDC15, active compounds read low
# [2] = locus YBL105C, strain PKC1, active compounds read low
# [3] = locus YBR135W, strain CKS1, active compounds read low
# [4] = locus YBR136W, strain MEC1, active compounds read low
# [5] = locus YBR160W, strain CDC28, active compounds read low
# [6] = locus YDL017W, strain CDC7, active compounds read low
# [7] = locus YDL028C, strain MPS1, active compounds read low
# [8] = locus YDL101C, strain DUN1, active compounds read low
# [9] = locus YDL108W, strain KIN28, active compounds read low
# [10] = locus YDL132W, strain cdc53, active compounds read low
# [11] = locus YDL214C, strain PRR2, active compounds read low
# [12] = locus YDR052C, strain DBF4, active compounds read low
# [13] = locus YDR054C, strain cdc34, active compounds read low
# [14] = locus YDR226W, strain ADK1, active compounds read low
# [15] = locus YDR477W, strain SNF1, active compounds read low
# [16] = locus YER123W, strain YCK3, active compounds read low
# [17] = locus YER133W, strain GLC7, active compounds read low
# [18] = locus YFL009W, strain cdc4, active compounds read low
# [19] = locus YFL029C, strain CAK1, active compounds read low
# [20] = locus YFR003C, strain YPI1, active compounds read low
# [21] = locus YFR019W, strain FAB1, active compounds read low
# [22] = locus YFR028C, strain CDC14, active compounds read low
# [23] = locus YGR040W, strain KSS1, active compounds read low
# [24] = locus YGR052W, strain FMP48, active compounds read low
# [25] = locus YGR092W, strain DBF2, active compounds read low
# [26] = locus YHR030C, strain SLT2, active compounds read low
# [27] = locus YHR079C, strain IRE1, active compounds read low
# [28] = locus YHR082C, strain KSP1, active compounds read low
# [29] = locus YHR205W, strain SCH9, active compounds read low
# [30] = locus YIL147C, strain SLN1, active compounds read low
# [31] = locus YJL095W, strain BCK1, active compounds read low
# [32] = locus YJL128C, strain PBS2, active compounds read low
# [33] = locus YJL157C, strain FAR1, active compounds read low
# [34] = locus YJR016C, strain ILV3, active compounds read low
# [35] = locus YJR066W, strain TOR1 (second series), active compounds read low
# [36] = locus YJR066W, strain TOR1, active compounds read low
# [37] = locus YKL048C, strain ELM1, active compounds read low
# [38] = locus YKL067W, strain YNK1, active compounds read low
# [39] = locus YKL101W, strain HSL1, active compounds read low
# [40] = locus YKL193C, strain SDS22, active compounds read low
# [41] = locus YKL203C, strain TOR2, active compounds read low
# [42] = locus YLR113W, strain HOG1, active compounds read low
# [43] = locus YLR133W, strain CKI1, active compounds read low
# [44] = locus YLR403W, strain SFP1, active compounds read low
# [45] = locus YML070W, strain DAK1, active compounds read low
# [46] = locus YMR001C, strain CDC5, active compounds read low
# [47] = locus YMR205C, strain PFK2 (second series), active compounds read low
# [48] = locus YMR277W, strain FCP1, active compounds read low
# [49] = locus YNL006W, strain LST8, active compounds read low
# [50] = locus YNL020C, strain ARK1, active compounds read low
# [51] = locus YNL161W, strain CBK1, active compounds read low
# [52] = locus YNL183C, strain NPR1, active compounds read low
# [53] = locus YNL207W, strain RIO2, active compounds read low
# [54] = locus YNL222W, strain SSU72, active compounds read low
# [55] = locus YNL307C, strain MCK1 (second series), active compounds read low
# [56] = locus YOL078W, strain AVO1, active compounds read low
# [57] = locus YOL136C, strain PFK27, active compounds read low
# [58] = locus YOR061W, strain CKA2, active compounds read low
# [59] = locus YOR119C, strain RIO1, active compounds read low
# [60] = locus YOR231W, strain MKK1, active compounds read low
# [61] = locus YOR329C, strain SCD5, active compounds read low
# [62] = locus YPL031C, strain PHO85, active compounds read low
# [63] = locus YPL153C, strain RAD53, active compounds read low
# [64] = locus YPL204W, strain HRR25, active compounds read low
# [65] = locus YPL209C, strain IPL1, active compounds read low
# [66] = locus YPL256C, strain CLN2, active compounds read low
# [67] = locus YPR025C, strain CCL1, active compounds read low
# [68] = locus YPR106W, strain ISR1, active compounds read low
# [69] = locus YPR111W, strain DBF20, active compounds read low
# [70] = strain NNK1, active compounds read low
# [71] = strain TSCII, active compounds read low
structure (smiles),measurement,setting,value
FC(F)(F)c1cc(NC(=S)SCCSC(=S)Nc2cc(C(F)(F)F)cc(C(F)(F)F)c2)cc(C(F)(F)F)c1,normalized growth,[1],0.993
same,normalized growth,[2],0.989
same,normalized growth,[3],1
same,normalized growth,[4],0.986
same,normalized growth,[5],0.997
same,normalized growth,[6],0.991
same,normalized growth,[7],0.991
same,normalized growth,[8],1
same,normalized growth,[9],0.99
same,normalized growth,[10],0.988
same,normalized growth,[11],0.889
same,normalized growth,[12],1
same,normalized growth,[13],0.994
same,normalized growth,[14],0.994
same,normalized growth,[15],0.951
same,normalized growth,[16],0.949
same,normalized growth,[17],0.911
same,normalized growth,[18],1
same,normalized growth,[19],0.994
same,normalized growth,[20],0.993
same,normalized growth,[21],1.01
same,normalized growth,[22],0.993
same,normalized growth,[23],0.951
same,normalized growth,[24],1.04
same,normalized growth,[25],0.993
same,normalized growth,[26],0.984
same,normalized growth,[27],1.04
same,normalized growth,[28],1.03
same,normalized growth,[29],0.983
same,normalized growth,[30],0.97
same,normalized growth,[31],1.08
same,normalized growth,[32],0.954
same,normalized growth,[33],0.884
same,normalized growth,[34],0.995
same,normalized growth,[35],0.94
same,normalized growth,[36],1.09
same,normalized growth,[37],0.971
same,normalized growth,[38],0.862
same,normalized growth,[39],0.968
same,normalized growth,[40],0.992
same,normalized growth,[41],1.06
same,normalized growth,[42],0.869
same,normalized growth,[43],0.972
same,normalized growth,[44],0.982
same,normalized growth,[45],0.908
same,normalized growth,[46],0.997
same,normalized growth,[47],0.988
same,normalized growth,[48],0.986
same,normalized growth,[49],0.996
same,normalized growth,[50],0.973
same,normalized growth,[51],0.998
same,normalized growth,[52],1.03
same,normalized growth,[53],0.987
same,normalized growth,[54],0.989
same,normalized growth,[55],0.984
same,normalized growth,[56],0.992
same,normalized growth,[57],0.933
same,normalized growth,[58],0.994
same,normalized growth,[59],1.02
same,normalized growth,[60],1.03
same,normalized growth,[61],0.996
same,normalized growth,[62],0.963
same,normalized growth,[63],0.946
same,normalized growth,[64],0.932
same,normalized growth,[65],0.992
same,normalized growth,[66],0.926
same,normalized growth,[67],0.999
same,normalized growth,[68],0.998
same,normalized growth,[69],0.988
same,normalized growth,[70],0.986
same,normalized growth,[71],0.993
Nc1ccccc1C(=O)Nc1cc(C(F)(F)F)cc(C(F)(F)F)c1,normalized growth,[1],0.957
same,normalized growth,[2],0.973
same,normalized growth,[3],0.985
same,normalized growth,[4],0.946
same,normalized growth,[5],0.982
same,normalized growth,[6],0.978
same,normalized growth,[7],0.943
same,normalized growth,[8],0.937
same,normalized growth,[9],0.969
same,normalized growth,[10],0.967
same,normalized growth,[11],1
same,normalized growth,[12],0.97
same,normalized growth,[13],0.96
same,normalized growth,[14],0.976
same,normalized growth,[15],0.992
same,normalized growth,[16],0.957
same,normalized growth,[17],1.01
same,normalized growth,[18],0.968
same,normalized growth,[19],0.944
same,normalized growth,[20],0.984
same,normalized growth,[21],0.986
same,normalized growth,[22],0.974
same,normalized growth,[23],1.01
same,normalized growth,[24],0.921
same,normalized growth,[25],0.961
same,normalized growth,[26],0.855
same,normalized growth,[27],0.836
same,normalized growth,[28],0.851
same,normalized growth,[29],0.816
same,normalized growth,[30],0.946
same,normalized growth,[31],0.844
same,normalized growth,[32],0.914
same,normalized growth,[33],1.01
same,normalized growth,[34],0.943
same,normalized growth,[35],0.997
same,normalized growth,[36],0.903
same,normalized growth,[37],0.949
same,normalized growth,[38],0.978
same,normalized growth,[39],0.957
same,normalized growth,[40],0.955
same,normalized growth,[41],1.06
same,normalized growth,[42],0.762 (active)
same,normalized growth,[43],0.934
same,normalized growth,[44],1.02
same,normalized growth,[45],0.933
same,normalized growth,[46],0.975
same,normalized growth,[47],0.947
same,normalized growth,[48],0.952
same,normalized growth,[49],0.937
same,normalized growth,[50],0.945
same,normalized growth,[51],0.971
same,normalized growth,[52],0.871
same,normalized growth,[53],0.963
same,normalized growth,[54],0.977
same,normalized growth,[55],0.941
same,normalized growth,[56],0.961
same,normalized growth,[57],0.956
same,normalized growth,[58],0.99
same,normalized growth,[59],0.981
same,normalized growth,[60],0.87
same,normalized growth,[61],0.969
same,normalized growth,[62],0.991
same,normalized growth,[63],0.987
same,normalized growth,[64],0.976
same,normalized growth,[65],0.952
same,normalized growth,[66],0.781 (active)
same,normalized growth,[67],0.985
same,normalized growth,[68],0.934
same,normalized growth,[69],0.946
same,normalized growth,[70],0.93
same,normalized growth,[71],0.974
